Drawing on paper PMC11062922 (Nature Chemical Biology, 2023), this text covers potency estimated from few doses, EC50 and Kd for 20 compounds.

Where two headings read alike, the source gives them in different places.

Holding throughout (design): species or system human, MV4-11 + K-562 + COLO205 + SK-N-BE2 + OVCAR-8
One assay has as its system EPHB6. As to conditions: read-out: apparent Kd, n = 1.
For a further assay, the system named is MERTK. To be noted: read-out: apparent Kd, n = 1.
The test system of another assay is PIM1. As to conditions: read-out: apparent Kd, n = 1.
In the next assay the test system is PRKDC. As to conditions: read-out: apparent Kd, n = 1.
Another assay deals with AKT1. To be noted: read-out: apparent Kd, n = 1.
In a further assay the test system is CSNK1G1. As to conditions: read-out: apparent Kd; compound concentrations: 100 nM and 1000 nM (sheet 'Samples'), CATDS: 5.3431605837735603E-3; n = 1.
For a further assay, the system named is IRAK1. To be noted: read-out: apparent Kd, n = 1.
For a further assay, the system named is MAP2K5. As to conditions: read-out: apparent Kd, compound concentrations: 100 nM and 1000 nM (sheet 'Samples'), n = 1.
The subject of the next assay is MAPK11. As to conditions: read-out: apparent Kd, compound concentrations: 100 nM and 1000 nM (sheet 'Samples'), n = 1.
The subject of another assay is MAPK1. To be noted: read-out: apparent Kd, compound concentrations: 100 nM and 1000 nM (sheet 'Samples'), n = 1.
Another assay concerns NQO1. As to conditions: read-out: apparent Kd; compound concentrations: 100 nM and 1000 nM (sheet 'Samples'), CATDS: 3.59016343581718E-3; n = 1.
A further assay concerns PI4KA. As to conditions: read-out: apparent Kd; compound concentrations: 100 nM and 1000 nM (sheet 'Samples'), CATDS: 7.2985744477334297E-3; n = 1.
The subject of a further assay is PRKCI. To be noted: read-out: apparent Kd; compound concentrations: 100 nM and 1000 nM (sheet 'Samples'), CATDS: 3.8239218597995801E-3; n = 1.
A further assay has as its system RPS6KA5. To be noted: read-out: apparent Kd; compound concentrations: 100 nM and 1000 nM (sheet 'Samples'), CATDS: 4.7822949231481997E-3; n = 1.
The next assay has as its system STRADA. To be noted: read-out: apparent Kd, n = 1.
For another assay, the system named is SYK. As to conditions: read-out: apparent Kd, n = 1.
The test system of the next assay is TAOK1. As to conditions: read-out: apparent Kd, n = 1.
For a further assay, the system named is PKN3. To be noted: compound concentrations:0.3nM, 1nM, 3nM, 10nM, 30nM, 100nM, 300nM, by the legend:Standard error of the EC50 estimation as provided by the drc package.; for Kd: read-out: apparent Kd.
For another assay, the system named is PAK4. As to conditions: compound concentrations:0.3nM, 1nM, 3nM, 10nM, 30nM, 100nM, 300nM, by the legend:Standard error of the EC50 estimation as provided by the drc package.; for Kd: read-out: apparent Kd.
The next assay deals with NTRK1. To be noted: read-out: apparent Kd; compound concentrations: 100 nM and 1000 nM (sheet 'Samples'), CATDS: 2.09044703121741E-2; n = 1.
Where [1] appears, read: compound concentrations:100 nM and 1000 nM (sheet 'Samples').
The mark [2] stands for this setting: 1000nM,R2:0.95736535454590599,slope:1.35169947345033,EC50 Standard Error.
Setting [3] is: 1000nM,R2:0.97831665287894598,slope:1.2194506521172099,EC50 Standard Error.
[4] abbreviates: 1000nM,R2:0.90981556238152395,slope:1.4029304179145099,EC50 Standard Error.
[5] abbreviates: 1000nM,R2:0.96781137417830099,slope:0.58987671625518001,EC50 Standard Error.
Where [6] appears, read: 1000nM,R2:0.99888452271644701,slope:1.2700915856501001,EC50 Standard Error.
The mark [7] stands for this setting: 1000nM,R2:0.98802455290270397,slope:1.1906156337481999,EC50 Standard Error.
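Throughout, for EC50: competition pulldown with Kinobeads ε in cell lysates, inhibitor preincubated 45 min at 4 °C, bound kinases quantified by LC–MS/MS against DMSO control.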
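Throughout, for Kd: competition pulldown with Kinobeads ε in cell lysates, inhibitor preincubated 45 min at 4 °C, bound kinases quantified by LC–MS/MS against DMSO control.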

For the compound `O=C1NC(=O)C(N2CCc3ccccc32)=C1c1ccccc1Cl` [SB-373598], the potency estimated from few doses in the assay on EPHB6 (setting [1]) was 615 nM; in the assay on MERTK (setting [1]) it was 1850 nM; with PIM1 (setting [1]) it was 923 nM; with PRKDC (setting [1]), 1200 nM.

As for `Cn1ncc2c(N)ncnc21` [SKF-18267], the potency estimated from few doses is 879 nM in the assay with AKT1 (compound concentrations: 100 nM and 1000 nM (sheet 'Samples'), CATDS: 4.8125130234568303E-3); 716 nM in the assay on CSNK1G1; 887 nM in the assay with EPHB6 (compound concentrations: 100 nM and 1000 nM (sheet 'Samples'), CATDS: 4.7916385769682596E-3); 1830 nM in the assay on IRAK1 (compound concentrations: 100 nM and 1000 nM (sheet 'Samples'), CATDS: 3.5689080514204499E-3); 1250 nM with MAP2K5 (CATDS: 4.1093022417344298E-3); 1040 nM in the assay on MAPK11 (CATDS: 4.4454363185357799E-3). The potency estimated from few doses with MAPK1 (CATDS: 4.58474987436945E-3) is 974 nM; in the assay on MERTK (compound concentrations: 100 nM and 1000 nM (sheet 'Samples'), CATDS: 9.2588510560485896E-3) it was 294 nM; in the assay on NQO1, 1800 nM; in the assay on PI4KA, 420 nM; in the assay on PIM1 (compound concentrations: 100 nM and 1000 nM (sheet 'Samples'), CATDS: 7.3887725324269602E-3), 412 nM; in the assay with PRKCI, 1500 nM. For the same compound, the potency estimated from few doses was 547 nM with PRKDC (compound concentrations: 100 nM and 1000 nM (sheet 'Samples'), CATDS: 6.2124168993476997E-3); 891 nM in the assay on RPS6KA5; 1540 nM in the assay with STRADA (compound concentrations: 100 nM and 1000 nM (sheet 'Samples'), CATDS: 3.7902262633519698E-3); 635 nM with SYK (compound concentrations: 100 nM and 1000 nM (sheet 'Samples'), CATDS: 5.7016392995471003E-3); 830 nM in the assay on TAOK1 (compound concentrations: 100 nM and 1000 nM (sheet 'Samples'), CATDS: 4.9523162341794302E-3).

For the compound `O=C1N=C(NCCc2ccc(Cl)cc2)S/C1=C\c1ccc2ncccc2c1` [RO4498479-000], the potency estimated from few doses in the assay on EPHB6 (compound concentrations: 100 nM and 1000 nM (sheet 'Samples'), CATDS: 6.9765900844718596E-3) was 1660 nM; with PIM1 (compound concentrations: 100 nM and 1000 nM (sheet 'Samples'), CATDS: 9.1477666322176705E-3) it was 691 nM.

In the case of `Cl.NCc1ccc(-c2nc(-c3ccc(Cl)c(O)c3)c(-c3ccncc3)[nH]2)cc1` [SB-476429-A], in the assay on PKN3 (setting [2]), the EC50 is 38.4 nM and the Kd was 38.4 nM.

For the compound `CN(c1ccc(NC(=O)N2CCN(CCCN3CCOCC3)CC2)cc1)c1ccnc(Nc2ccc(CS(C)(=O)=O)cc2)n1.Cl` [GW830899A], the potency estimated from few doses with MAPK1 (CATDS: 2.6373806441713499E-2) was 807 nM.

Regarding `Cc1ccc(Nc2ccnc(Nc3ccc4c(c3)CS(=O)(=O)C4)n2)cc1O.Cl` [GW579362A], the potency estimated from few doses in the assay with MAPK1 (CATDS: 2.9087751414108801E-2) is 1350 nM.

Turning to `CNC(=O)c1ccccc1Nc1nc(Nc2ccc(N3CCOCC3)cc2)ncc1Cl.Cl` [GSK1576028A], the potency estimated from few doses with IRAK1 (setting [1]) was 1020 nM.

In the case of `CCn1c(-c2nonc2N)nc2c(C#CC(C)(C)O)nc(OCCNC)cc21.Cl` [GSK949675A], in the assay on PAK4 (setting [3]), the half-maximal effective concentration (EC50) was 316 nM and the Kd is 218 nM. For the same compound, in the assay with PKN3 (setting [4]), the EC50 is 89.8 nM and the Kd is 89.8 nM.

`COc1cccc2c(-c3ccncc3)c(-c3ccc(F)cc3)nn12` [GW468513X]: the potency estimated from few doses in the assay with MAPK11 (CATDS: 3.7828559303077401E-2) was 1640 nM.

As to `CCn1c(-c2nonc2N)nc2c(-c3ccccc3)ncc(OCCCN)c21.CCn1c(-c2nonc2N)nc2c(-c3ccccc3)ncc(OCCCN)c21.O=C(O)C(F)(F)F.O=C(O)C(F)(F)F` [GSK260205A], the potency estimated from few doses in the assay with AKT1 (compound concentrations: 100 nM and 1000 nM (sheet 'Samples'), CATDS: 6.9127027959846404E-2) is 157 nM.

`CCn1c(-c2nonc2N)nc2c(C#CC(C)(C)O)nc(OCCN)cc21.CCn1c(-c2nonc2N)nc2c(C#CC(C)(C)O)nc(OCCN)cc21.Cl.Cl` [GSK902056A]: in the assay on PAK4 (setting [5]), the EC50 was 5300 nM and the Kd was 4860 nM. In addition, in the assay with PKN3 (setting [6]), the 50% effective concentration (EC50) is 10.2 nM and the Kd is 10.2 nM.

On to `CN1C[C@@H]2Cn3c(c(C4=C(c5cn(C)c6ccccc56)C(=O)NC4=O)c4ccccc43)C[C@H]2C1.Cl` [RO0320234-001], for which the results for the potency estimated from few doses in the assay on EPHB6 (setting [1]), in the assay on PRKDC (setting [1]) and in the assay with TAOK1 (setting [1]) were 1960 nM, 859 nM and 1350 nM, respectively.

Take `Clc1cc(Cl)cc(Nc2ccnc(Nc3cc(Cl)cc(Cl)c3)n2)c1` [GSK175726A]: the potency estimated from few doses in the assay on EPHB6 (compound concentrations: 100 nM and 1000 nM (sheet 'Samples'), CATDS: 8.5475708332426303E-3) was 1630 nM; in the assay on PRKDC (compound concentrations: 100 nM and 1000 nM (sheet 'Samples'), CATDS: 1.07981791880609E-2) it was 607 nM.

In the case of `Cc1cccc(Nc2nc(N[C@H]3CCCC[C@H]3N)ncc2C(N)=O)c1.Cl` [GSK986310C], the potency estimated from few doses in the assay with STRADA (setting [1]) was 2120 nM. In addition, the potency estimated from few doses in the assay with SYK (setting [1]) is 79.7 nM. In addition, in the assay with PAK4 (setting [7]), the concentration for a half-maximal effect (EC50) is 135 nM and the Kd is 65.9 nM.

As to `NCCNS(=O)(=O)c1ccc(-c2ccnc3[nH]ccc23)cc1` [GSK977617A], in the assay with MERTK (setting [1]), the potency estimated from few doses is 1440 nM.

For `CCOC(=O)N1CCC(n2cnc(-c3ccc(F)cc3)c2-c2ccnc(N)n2)CC1` [SB-219952], the potency estimated from few doses in the assay with MERTK (compound concentrations: 100 nM and 1000 nM (sheet 'Samples'), CATDS: 8.4469178777721397E-3) was 1410 nM.

As for `COc1ccc(Nc2ncc(C#N)c(Nc3ccccc3C(N)=O)n2)cc1N1CCN(C)CC1.Cl` [GSK1558669A], the potency estimated from few doses with IRAK1 (compound concentrations: 100 nM and 1000 nM (sheet 'Samples'), CATDS: 7.7027436488320998E-3) is 467 nM; with MAP2K5 (CATDS: 8.5242635319968205E-3) it was 318 nM; in the assay with SYK (compound concentrations: 100 nM and 1000 nM (sheet 'Samples'), CATDS: 6.16985372159695E-3), 1440 nM.

`Fc1ccc(-c2c(-c3ccncc3)[nH]c3cccnc23)cc1` [RO1153853-000]: the potency estimated from few doses in the assay on MAPK11 (CATDS: 6.1294477906433602E-2) was 838 nM.

For `CCn1c(-c2nonc2N)nc2c(C#CC(C)(C)O)nc(O[C@@H](CN)c3ccccc3)cc21.O=C(O)C(F)(F)F` [GSK1007102B], in the assay with AKT1 (setting [1]), the potency estimated from few doses was 1120 nM.

Turning to `CCN(CC)Cc1ccc(Nc2nccc(-c3cnn4ncccc34)n2)cc1` [GW780056X], in the assay on NTRK1, the potency estimated from few doses was 1140 nM.

The EC50 is the concentration at which the effect is half-maximal.
